# Source: article PMC5540273 (PLoS ONE, 2017)
# Experiments:
# Details in all cases: concentration: 1 μM, replicates: in singlicate; n = 1
# CDK8 = system: CDK8
# CDK9 = system: CDK9
# CDKL1 = system: CDKL1
# CDKL2 = system: CDKL2
# CDKL3 = system: CDKL3
# CDKL5 = system: CDKL5
# CHEK1 = system: CHEK1
# CHEK2 = system: CHEK2
# CIT = system: CIT
# CLK1 = system: CLK1
# CLK2 = system: CLK2
# CLK3 = system: CLK3
# CLK4 = system: CLK4
# CSF1R-autoinhibited = system: CSF1R-autoinhibited
# CSF1R = system: CSF1R
# CSK = system: CSK
# CSNK1A1L = system: CSNK1A1L
# CSNK1A1 = system: CSNK1A1
# CSNK1D = system: CSNK1D
# CSNK1E = system: CSNK1E
# 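Note: KINOMEscan kinase panel screen.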
SMILES,%Inh (CDK8) [%],%Inh (CDK9) [%],%Inh (CDKL1) [%],%Inh (CDKL2) [%],%Inh (CDKL3) [%],%Inh (CDKL5) [%],%Inh (CHEK1) [%],%Inh (CHEK2) [%],%Inh (CIT) [%],%Inh (CLK1) [%],%Inh (CLK2) [%],%Inh (CLK3) [%],%Inh (CLK4) [%],%Inh (CSF1R-autoinhibited) [%],%Inh (CSF1R) [%],%Inh (CSK) [%],%Inh (CSNK1A1L) [%],%Inh (CSNK1A1) [%],%Inh (CSNK1D) [%],%Inh (CSNK1E) [%]
C[C@@H]1CC[C@@H](C(=O)Nc2ccccc2)CN1c1cc(-c2ccc3c(N)n[nH]c3c2)nc(N)n1 [GSK2286062],19,4,0,7,0,0,0,26,8,14,13,0,16,10,0,0,6,0,20,0
O=C(Nc1n[nH]c2nc(-c3ccc(O)cc3)ccc12)C1CC1 [SB-710363],0,36,39,96.6,44,41,0,4,29,15,21,10,15,0,0,0,10,0,0,12
Oc1cc(Nc2ccnc3cc(I)ccc23)ccc1F [GW552771],23,0,0,30,0,0,2,4,30,8,51,0,9,23,23,0,16,0,20,16
COc1cccc(C2=C(Nc3ccc(Cl)c(C(=O)O)c3)C(=O)NC2=O)c1 [SB-390769],0,0,47,25,100,6,0,0,40,12,6,0,17,13,0,0,5,0,8,13
Cc1ccc(C(=O)Nc2ccc(Nc3ccnc4cc(-c5nccs5)ccc34)cc2O)cc1.Cl [GW494702],23,0,0,28,2,0,4,33,36,1,0,0,0,44,20,30,14,0,97.1,8
Cl.c1ccc(-c2ccc3c(Nc4ccc5[nH]ccc5c4)ccnc3c2)nc1 [GW440138],45,0,0,7,0,0,0,34,0,20,0,8,19,36,75,0,0,0,13,27
O=c1[nH]cc(-c2ccc(N3CCOCC3)cc2)c2sc(-c3cn[nH]c3)cc12 [GSK2276055],0,71,11,0,0,0,0,14,92.1,90,76,37,89,0,33,7,44,73,84,94.4
O=C(Nc1cccc(-c2nn3ncccc3c2-c2ccnc(Nc3ccccc3)n2)c1)c1c(F)cccc1F [GSK198271],0,4,3,30,0,6,5,0,29,27,0,25,8,17,99.7,97.5,2,0,20,85
Cl.Cl.NCC(C(=O)Nc1cc(Br)c(-c2ccnc3[nH]ccc23)s1)c1ccccc1 (stereo not shown) [GSK1269851],0,3,20,51,0,0,0,0,99,63,100,39,61,0,28,0,19,0,35,28
O=C(Nc1n[nH]c2cc(-c3ccoc3)ccc12)C1CC1 [SB-738481],11,2,18,87,10,50,0,6,0,23,73,13,9,0,2,0,5,0,2,0
COCCOCCOc1cc2ncc3c4ccc(C#N)cc4[nH]c3c2cc1OC,1,0,56,7,0,0,55,57,98.2,84,67,14,76,97.4,50,10,8,5,0,2
CN(C)S(=O)(=O)c1cc(-c2ccc3nccc(-c4cccc(S(N)(=O)=O)c4)c3c2)cnc1N [GSK1669921],35,0,77,25,0,12,100,0,16,57,86,21,54,0,7,0,14,49,0,33
CNC(=O)c1ccccc1Nc1nc(Nc2ccc(N3CCOCC3)cc2)ncc1Cl.Cl [GSK1576028],1,27,36,35,0,0,65,91.3,26,99.5,97.1,90,98.8,89,97.5,85,68,30,36,13
Fc1ccc(-c2ncn(C3CCNCC3)c2-c2ccnc(Oc3ccc(-c4ccccc4)cc3)n2)cc1 [SB-245391],92.8,12,28,0,32,0,0,0,98.9,21,11,32,0,8,12,14,71,93.9,96.2,99.5
CC(=O)Nc1nc2cnc(Nc3cc(NC(=O)c4cccc(C5(C#N)CC5)c4Cl)ccc3C)nc2s1,21,0,5,36,24,0,0,4,62,0,0,0,10,15,99.4,41,23,0,0,0
Cc1ccc(F)c(C(=O)Nc2cccc(-c3nn4ccccc4c3-c3ccnc(Nc4cccc(F)c4)n3)c2)c1F [GSK361061],15,0,2,31,0,5,6,0,9,32,0,0,14,0,98.8,39,21,41,35,54
CC(=O)N1CCN(c2ccc(Nc3nccc(-c4sc(C(C)C)nc4-c4cccc(NS(=O)(=O)c5cccc(Cl)c5)c4)n3)cn2)CC1 [GSK1660437],7,68,31,99,0,73,1,0,71,11,0,0,17,0,36,95.4,0,23,0,0
Cl.Cl.NCC(NCc1ccc(-c2ccnc3[nH]ccc23)s1)c1ccccc1 (stereo not shown) [GSK1321565],39,0,0,13,0,0,0,33,93,89,43,45,88,19,50,0,16,10,26,64
CCn1c(-c2nonc2N)nc2c(C#CC(C)(C)O)nc(OC[C@H](N)c3ccccc3)cc21 [GSK943949],4,0,0,0,0,12,0,0,61,24,0,15,8,0,35,0,0,7,0,15
COC(=O)Nc1nc2ccc(Oc3ccc(NC(=O)Nc4cc(C(F)(F)F)ccc4F)cc3)cc2n1C.Cl [GW692089],77,0,2,40,0,0,0,58,100,7,0,0,0,0,86,0,0,0,0,0
